# Measurements as given in PubChem BioAssay (NCATS).
# A number with no mark means an inactive call. Results filed as inconclusive are left out. Where a call stands in place of a potency, no number is given. Calls of active or inactive are those of the source. Calls come from the whole dose curve; as a rule, active = well fitted curve in the direction sought with a large enough effect; inconclusive = small, poorly fitted or top-dose-only effect, or another doubt; inactive = no such curve, though single readings can be large; an effect the other way counts as inactive or inconclusive.
# Key:
# [1] = target: Cytochrome P450 3A4 (Homo sapiens) (UniProt P08684); experiment: qHTS Assay for Activators of Cytochrome P450 3A4 (AID 885); note: nearly all actives have a fitted effect of over 65% in size
# Summary of the method: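 Steps: enzyme/substrate mix dispensed; compound added, 10 min RT; NADPH regeneration solution added, 60 min RT; luciferin detection buffer stops reaction; 20 min later luminescence measured.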
# [2] = Confirmation and Secondary Assay for Modulators of Hemoglobin Beta Chain Splicing at IVS2 654 locus (AID 910);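 note: HeLa cells stably carrying EGFP split by mutant beta-globin IVS2-654 intron; potency is the fitted concentration of half-maximal effect; potency of activators that raise GFP signal by restoring correct splicing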
# Summary of the method: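 HeLa cells stably expressing EGFP interrupted by β-globin IVS2-654 intron, seeded overnight in Opti-MEM/2% FCS, then treated 2 days at 37 °C. Restored splicing read as total peak GFP intensity per well by laser scanning cytometry (488 nm excitation, 500–520 nm emission); 500 nM antisense PNA as control.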
# [3] = target: Ubiquitin carboxyl-terminal hydrolase 1 (Homo sapiens) (UniProt O94782); experiment: Inhibitors of USP1/UAF1: Pilot qHTS (AID 504865); note: potency is the fitted concentration of half-maximal effect; nearly all actives have a fitted effect of over 35% in size
# Summary of the method: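 In 50mM HEPES pH 7.8 containing 0.5mM EDTA, 1mM TCEP, 0.1 mg/ml BSA and 0.01% Tween-20, 1nM USP1/UAF1 is exposed to compound for 15 min, then Ub-Rho (150nM final) is added and fluorescence is read over time.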
# [4] = target: Rap guanine nucleotide exchange factor 3 (Homo sapiens) (UniProt O95398); experiment: Confirmatory qHTS for antagonist of cAMP-regulated guanine nucleotide exchange factor 3 (EPAC1) (AID 1645880); note: nearly all actives have a fitted effect of over 55% in size; note: potency is the fitted concentration of half-maximal effect
# Summary of the method: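 Nucleotide exchange uses 100 nM EPAC1, 250 nM RAP1B-BODIPY-GDP and 50 uM GDP, with compounds in a concentration-titration series. After 5 min at room temperature, fluorescence (480 nm ex/540 nm em) is read every 5 min for 30 min. Data are normalized to control ATA and DMSO.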
# [5] = target: Rap guanine nucleotide exchange factor 3 (Homo sapiens) (UniProt O95398); experiment: Confirmatory qHTS for agonist of cAMP-regulated guanine nucleotide exchange factor 3 (EPAC1) (AID 1645881);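 note: EPAC1 catalysed release of BODIPY-GDP from Rap1B seen as fluorescence loss; nearly all actives have a fitted effect of over 75% in size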
# [6] = target: Rap guanine nucleotide exchange factor 4 (Homo sapiens) (UniProt Q8WZA2); experiment: Confirmatory qHTS for agonist of cAMP-regulated guanine nucleotide exchange factor 4 (EPAC2) (AID 1645884);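 note: nucleotide exchange releases bodipy-GDP from Rap1 and this lowers its fluorescence; nearly all actives have a fitted effect of over 65% in size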; note: potency is the fitted concentration of half-maximal effect
# [7] = target: Rap guanine nucleotide exchange factor 4 (Homo sapiens) (UniProt Q8WZA2); experiment: Confirmatory qHTS for antagonist of cAMP-regulated guanine nucleotide exchange factor 4 (EPAC2) (AID 1645885); note: nearly all actives have a fitted effect of over 25% in size; note: potency is the fitted concentration of half-maximal effect
# [8] = target: Tumor susceptibility gene 101 protein (Homo sapiens) (UniProt Q99816); experiment: qHTS Assay for Iinhibitors of HIV-1 Budding by Blocking the Interaction of PTAP/TSG101: Hit Validation (AID 651600); note: potency is the fitted concentration of half-maximal effect; nearly all actives have a fitted effect of over 70% in size
# Summary of the method: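 Compounds are added to the Tsg101 binding domain (10 uM final) in pH 7.5 HEPES buffer. FITC-PTAP peptide follows at 50 nM final. After 20 min at r.t., polarized FITC emission is measured.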
# [9] = target: Rap guanine nucleotide exchange factor 3 (Homo sapiens) (UniProt O95398); experiment: Counterscreen qHTS for antagonist of cAMP-regulated guanine nucleotide exchange factor 3 (EPAC1) (AID 1645888);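 note: fluorescence loss as bound BODIPY-GDP is released from Rap1B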
# Summary of the method: (§1)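 Rap1B–BODIPY-GDP (250 nM) with 50 uM GDP; compounds pin-transferred to 9.74 nM–152 uM final (activator) or from 7.32 nM upwards (inhibitor). Fluorescence Ex/Em 480/540 nm read at 5 and 30 min, then after adding cAMP or buffer, at room temperature.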
# [10] = target: Rap guanine nucleotide exchange factor 3 (Homo sapiens) (UniProt O95398); experiment: Counterscreen qHTS for agonist of cAMP-regulated guanine nucleotide exchange factor 3 (EPAC1) (AID 1645889); note: nearly all actives have a fitted effect of over 40% in size
# Summary of the method: as §1
# Chain of Rap guanine nucleotide exchange factor 4 (Homo sapiens) (Q8WZA2 whole entry, looked up): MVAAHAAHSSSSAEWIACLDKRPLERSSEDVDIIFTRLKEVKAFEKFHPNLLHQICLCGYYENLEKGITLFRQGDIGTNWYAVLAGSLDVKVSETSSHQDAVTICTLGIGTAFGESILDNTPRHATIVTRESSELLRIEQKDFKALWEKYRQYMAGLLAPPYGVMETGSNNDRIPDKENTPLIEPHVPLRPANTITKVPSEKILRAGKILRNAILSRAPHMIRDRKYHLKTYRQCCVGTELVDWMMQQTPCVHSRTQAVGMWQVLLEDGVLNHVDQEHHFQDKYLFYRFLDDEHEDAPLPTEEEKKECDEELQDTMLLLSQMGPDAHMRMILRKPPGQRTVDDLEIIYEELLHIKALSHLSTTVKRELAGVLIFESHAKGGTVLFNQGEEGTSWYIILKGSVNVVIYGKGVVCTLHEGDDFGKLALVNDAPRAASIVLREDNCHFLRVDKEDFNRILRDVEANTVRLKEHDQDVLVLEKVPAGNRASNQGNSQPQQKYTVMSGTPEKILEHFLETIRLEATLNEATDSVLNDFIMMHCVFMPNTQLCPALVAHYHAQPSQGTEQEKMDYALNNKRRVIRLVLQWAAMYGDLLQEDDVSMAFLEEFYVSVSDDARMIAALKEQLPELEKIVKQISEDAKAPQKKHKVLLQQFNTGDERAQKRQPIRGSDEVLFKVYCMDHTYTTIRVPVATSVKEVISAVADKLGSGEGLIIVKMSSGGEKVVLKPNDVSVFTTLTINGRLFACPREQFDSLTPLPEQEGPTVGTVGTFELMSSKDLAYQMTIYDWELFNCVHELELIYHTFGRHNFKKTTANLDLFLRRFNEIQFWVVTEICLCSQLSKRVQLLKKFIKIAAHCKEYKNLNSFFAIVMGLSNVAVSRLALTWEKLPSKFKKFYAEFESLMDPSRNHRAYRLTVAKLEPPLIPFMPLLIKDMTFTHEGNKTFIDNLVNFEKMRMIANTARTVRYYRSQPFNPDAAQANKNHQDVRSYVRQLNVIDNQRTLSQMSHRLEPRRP
# Chain of Rap guanine nucleotide exchange factor 3 (Homo sapiens) (O95398 whole entry, looked up): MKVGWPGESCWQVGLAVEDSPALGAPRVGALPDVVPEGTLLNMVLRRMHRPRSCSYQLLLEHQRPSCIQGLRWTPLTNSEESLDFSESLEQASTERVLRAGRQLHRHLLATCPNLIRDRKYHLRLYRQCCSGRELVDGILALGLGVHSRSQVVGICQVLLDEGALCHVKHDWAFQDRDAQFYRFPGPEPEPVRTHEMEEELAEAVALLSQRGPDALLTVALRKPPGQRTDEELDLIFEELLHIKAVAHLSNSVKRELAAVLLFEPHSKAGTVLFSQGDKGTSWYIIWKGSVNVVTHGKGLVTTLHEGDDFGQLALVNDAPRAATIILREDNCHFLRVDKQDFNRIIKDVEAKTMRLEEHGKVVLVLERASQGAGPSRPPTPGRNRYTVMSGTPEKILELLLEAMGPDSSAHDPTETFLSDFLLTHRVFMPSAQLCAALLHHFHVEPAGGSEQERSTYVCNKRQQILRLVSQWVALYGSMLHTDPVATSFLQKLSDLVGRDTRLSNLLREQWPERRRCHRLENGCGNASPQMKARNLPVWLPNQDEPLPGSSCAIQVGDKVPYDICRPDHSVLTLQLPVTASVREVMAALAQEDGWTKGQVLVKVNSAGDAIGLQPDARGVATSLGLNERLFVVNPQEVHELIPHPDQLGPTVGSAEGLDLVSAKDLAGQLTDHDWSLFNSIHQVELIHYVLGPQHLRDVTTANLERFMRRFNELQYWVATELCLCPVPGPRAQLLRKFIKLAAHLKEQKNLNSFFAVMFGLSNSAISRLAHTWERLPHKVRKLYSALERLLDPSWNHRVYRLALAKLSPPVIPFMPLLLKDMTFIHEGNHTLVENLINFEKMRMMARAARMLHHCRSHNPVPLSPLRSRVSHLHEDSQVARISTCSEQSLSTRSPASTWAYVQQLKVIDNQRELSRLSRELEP
# Chain of Tumor susceptibility gene 101 protein (Homo sapiens) (Q99816 whole entry, looked up, the tested form may be a part): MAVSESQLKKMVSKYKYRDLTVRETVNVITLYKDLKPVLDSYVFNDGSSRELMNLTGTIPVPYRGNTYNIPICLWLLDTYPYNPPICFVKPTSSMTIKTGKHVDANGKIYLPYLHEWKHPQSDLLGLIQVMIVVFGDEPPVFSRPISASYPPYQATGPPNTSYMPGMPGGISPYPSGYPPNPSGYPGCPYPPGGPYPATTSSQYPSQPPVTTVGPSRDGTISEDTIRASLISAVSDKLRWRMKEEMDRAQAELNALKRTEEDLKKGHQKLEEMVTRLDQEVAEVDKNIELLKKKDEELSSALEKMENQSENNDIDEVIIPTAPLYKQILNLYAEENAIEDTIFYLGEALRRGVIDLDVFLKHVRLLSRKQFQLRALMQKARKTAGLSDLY
# Chain of Cytochrome P450 3A4 (Homo sapiens) (P08684 whole entry, looked up): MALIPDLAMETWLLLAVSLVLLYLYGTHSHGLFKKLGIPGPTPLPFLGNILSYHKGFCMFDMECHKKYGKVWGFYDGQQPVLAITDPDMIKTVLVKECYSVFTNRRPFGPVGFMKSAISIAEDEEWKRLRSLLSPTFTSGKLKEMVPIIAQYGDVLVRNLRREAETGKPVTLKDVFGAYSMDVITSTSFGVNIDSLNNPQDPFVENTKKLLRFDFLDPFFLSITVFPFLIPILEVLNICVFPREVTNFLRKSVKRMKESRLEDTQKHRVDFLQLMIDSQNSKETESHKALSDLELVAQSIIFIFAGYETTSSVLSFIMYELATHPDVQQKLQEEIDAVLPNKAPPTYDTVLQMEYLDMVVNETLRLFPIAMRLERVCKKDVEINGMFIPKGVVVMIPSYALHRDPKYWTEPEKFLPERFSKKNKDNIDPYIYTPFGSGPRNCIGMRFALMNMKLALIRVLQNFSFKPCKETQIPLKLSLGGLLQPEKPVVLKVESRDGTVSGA
# Chain of Ubiquitin carboxyl-terminal hydrolase 1 (Homo sapiens) (O94782 whole entry, looked up): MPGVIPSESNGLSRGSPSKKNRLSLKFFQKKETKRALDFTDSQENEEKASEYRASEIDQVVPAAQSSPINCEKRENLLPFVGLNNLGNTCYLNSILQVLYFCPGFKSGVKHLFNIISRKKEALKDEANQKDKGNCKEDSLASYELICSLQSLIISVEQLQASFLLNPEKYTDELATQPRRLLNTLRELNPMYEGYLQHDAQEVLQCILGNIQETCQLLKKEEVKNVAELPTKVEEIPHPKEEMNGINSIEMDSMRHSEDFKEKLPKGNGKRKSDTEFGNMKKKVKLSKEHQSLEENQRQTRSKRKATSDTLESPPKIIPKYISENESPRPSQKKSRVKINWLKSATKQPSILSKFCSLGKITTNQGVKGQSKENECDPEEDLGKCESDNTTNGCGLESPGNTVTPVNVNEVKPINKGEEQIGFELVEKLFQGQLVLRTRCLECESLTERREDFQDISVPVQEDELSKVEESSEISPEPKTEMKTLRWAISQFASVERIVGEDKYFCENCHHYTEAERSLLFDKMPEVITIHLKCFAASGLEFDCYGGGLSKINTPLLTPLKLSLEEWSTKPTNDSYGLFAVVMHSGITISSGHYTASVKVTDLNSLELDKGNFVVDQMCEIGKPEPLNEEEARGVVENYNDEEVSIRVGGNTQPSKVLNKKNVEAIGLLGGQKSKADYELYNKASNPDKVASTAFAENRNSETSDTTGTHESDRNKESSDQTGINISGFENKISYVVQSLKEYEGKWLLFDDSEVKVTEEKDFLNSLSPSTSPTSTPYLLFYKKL
structure (smiles),measurement,setting,value
CC[C@@]1(O)CC(O)c2c(cc3c(c2O)C(=O)c2c(O)ccc(O)c2C3=O)C1C(=O)OC (stereo partly drawn),Potency,[1],inactive
same,Potency,[2],12.6 µM (active)
same,Potency,[3],22.4 µM (active)
same,Potency,[4],inactive
same,Potency,[5],inactive
same,Potency,[6],inactive
same,Potency,[7],inactive
Nc1ccc2nonc2c1[N+](=O)[O-],Potency,[8],14.6 µM (active)
same,Potency,[4],inactive
same,Potency,[6],112 µM (active)
same,Potency,[7],47.8 µM (active)
same,outcome,[9],inactive
COc1ccc(OC)c(N2C(=O)NC(=O)/C(=C/c3ccc([N+](=O)[O-])s3)C2=O)c1,Potency,[4],7.94 µM (active)
same,Potency,[5],inactive
same,activation,[6],"2.06% [at 17.1 µM, percent relative to cAMP agonist control]"
same,"activity change, negative = inhibition",[7],-32.4% [at 12.7 µM]
same,activation,[10],21.8% [at 30.8 µM]
O=C1CN=C(c2ccccc2)c2cc(Cl)ccc2N1Cc1ccc(Cl)cc1,Potency,[4],inactive
same,Potency,[6],inactive
same,"activity change, negative = inhibition",[7],1.14% [at 12.7 µM]
same,outcome,[9],inactive
Cc1cc(=O)oc2cc(OCC(=O)N3CCC(C(=O)O)(c4ccccc4)CC3)ccc12,Potency,[4],75.7 µM (active)
same,Potency,[5],inactive
same,Potency,[6],inactive
same,outcome,[9],inactive
Cc1cccc(N2C(=O)NC(=O)/C(=C\c3cc(C)n(-c4sc5c(c4C#N)CCCC5)c3C)C2=O)c1C,Potency,[4],30.1 µM (active)
same,Potency,[5],inactive
same,Potency,[6],inactive
same,outcome,[9],inactive
COC1C(OC(=O)c2ccc(C)[nH]2)C(O)C(Oc2ccc3c(O)c(NC(=O)c4ccc(O)c(CC=C(C)C)c4)c(=O)oc3c2Cl)OC1(C)C (stereo not drawn),Potency,[4],30.1 µM (active)
same,Potency,[5],inactive
same,Potency,[6],inactive
same,Potency,[10],inactive
